Source: PubChem BioAssay (National Center for Advancing Translational Sciences (NCATS))
TRHR PAM: allosterically enhances the human TRH receptor. TRHR cells, fluo-8 calcium fluorescence, EC20 TRH enhancement. enhancement, % at 2 µM. actives 0.66% (n = 360,000); in the data active means enhancement above about 30%; further: 0% is about no effect
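Enhancer read-out: after compound pinning and an initial kinetic agonist-mode read, an EC20 of TRH (10 nM final) was injected and fluo-8 calcium signal (Ex 480/Em 530) followed at 1 s/cycle for 100 cycles in TRHR-expressing cells.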
TRPML1 ag: human mucolipin-1 channel agonism; TRPML1-expressing cells, Ca2+ dye fluorescence, FDSS; Q9GZU1; actives 0.12% (n = 410,000); activation, % (no concentration beside the values); AID 624414; in the data active means activation above about 50%; inconclusive means mostly about 30% to 49%; further: 0% is about no effect
Target sequence (Q9GZU1 whole entry, looked up): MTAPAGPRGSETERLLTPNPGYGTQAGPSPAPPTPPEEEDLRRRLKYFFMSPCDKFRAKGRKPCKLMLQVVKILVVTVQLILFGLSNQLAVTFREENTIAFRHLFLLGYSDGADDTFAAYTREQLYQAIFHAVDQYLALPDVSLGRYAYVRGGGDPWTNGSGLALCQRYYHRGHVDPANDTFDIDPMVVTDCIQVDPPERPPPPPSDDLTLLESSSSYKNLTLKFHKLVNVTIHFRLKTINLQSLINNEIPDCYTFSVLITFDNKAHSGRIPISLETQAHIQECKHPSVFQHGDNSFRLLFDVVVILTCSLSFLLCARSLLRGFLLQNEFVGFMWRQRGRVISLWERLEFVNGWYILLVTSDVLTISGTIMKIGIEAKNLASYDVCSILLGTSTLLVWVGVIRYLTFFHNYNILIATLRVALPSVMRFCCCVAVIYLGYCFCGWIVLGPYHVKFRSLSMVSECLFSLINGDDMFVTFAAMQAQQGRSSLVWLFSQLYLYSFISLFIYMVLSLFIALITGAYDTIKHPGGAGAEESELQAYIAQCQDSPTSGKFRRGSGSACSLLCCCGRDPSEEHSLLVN
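TRPML1-DL cells, Tet-induced overnight (~16 h, 37 degrees C), loaded 45-90 min at room temperature with Ca8 no-wash calcium dye plus quencher. FDSS fluorescence: 10 s baseline, compound pin-transfer, 110 s agonist read, then EC80 54-4 (4uM final) and 110 s antagonist read.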
TRPV1 PAM: enhances activation of the human vanilloid receptor TRPV1; Q8NER1; TRPV1-expressing cells, Fluo-8 calcium influx, capsaicin EC20 potentiation; potentiation, % at 8.33 µM; actives 0.02% (n = 320,000); AID 540277; in the data active means potentiation above about 80%; inconclusive means between about 30% and that limit; further: 0% is about no effect
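Cells expressing TRPV1 were dye-loaded with Fluo-8 and read kinetically: 10 s baseline, 3 min after compound (agonist portion), then 2 min after EC20 capsaicin (allosteric enhancer portion). Calcium-bound dye fluorescence at 480/520 nm.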
TRHR ag: agonists of human TRH receptor; actives 0.18% (n = 360,000); P34981; TRHR cells, calcium flux fluo-8, FDSS agonist mode; activation, % at 2 µM; in the data active means activation above about 30%; further: 0% is about no effect
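Steps: seed TRHR cells overnight; add fluo-8 no-wash Ca dye, RT 30 min–1.5 h; record 10 s baseline; pin-transfer compounds; monitor fluorescence 1 cycle/s for the agonist window. Calcium increases flag candidate agonists.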
TRPV1 ag: human TRPV1 agonism | Q8NER1 | TRPV1-expressing cells, Fluo-8 calcium influx, agonist mode | activation, % at 8.33 µM | actives 0.19% (n = 320,000) | AID 540275; in the data active means activation above about 80%; inconclusive means between about 30% and that limit; further: 0% is about no effect
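Fluo-8 calcium influx in TRPV1-expressing cells, kinetic read (ex 480/em 520 nm). Compound added and read 3 min for agonist activity, followed by capsaicin at EC20 final and 2 min further read for enhancement.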
TRPML1 blocker: human mucolipin-1 channel inhibition; Q9GZU1; TRPML1-inducible cells, Ca2+ dye fluorescence, FDSS; stronger effect = lower value; inhibition of EC80 agonist-evoked calcium signal; activity change, negative = inhibition, % (no concentration beside the values); actives 0.02% (n = 390,000); in the data active means activity change below about -50%; inconclusive means between about -30% and that limit;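 further: stimulus is agonist 54-4 at its EC80 concentration; on the % scale 0 is the no-effect control and ±100 the full control effect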
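Tet-induced TRPML1-DL cells loaded with Ca8 no-wash calcium dye were read kinetically on FDSS. Compound addition was followed by EC80 agonist 54-4 (4 uM final); inhibition was read over 110 s.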
* hit, by the source's call; u = inconclusive; x = no result given. This is a sample that favours compounds with a hit; in the whole collection about 0.96% have one here.

SMILES	TRHR PAM	TRPML1 ag	TRPV1 PAM	TRHR ag	TRPV1 ag	TRPML1 blocker
COc1ccc(C(=O)NCC(=O)OCC(=O)N2CCCc3ccccc32)cc1	37*	1	1	0	-3	21
COC(=O)c1cc(NC(=O)Cc2ccccc2[N+](=O)[O-])cc(C(=O)OC)c1	5	1	-8	0	83*	-1
CN(C)CCCN(C(=O)c1cccc(N2C(=O)CCC2=O)c1)c1nc2cc3c(cc2s1)OCO3	32*	x	-3	0	0	x
CCc1ccccc1NC(=O)CSc1nnc(C2CC2)n1CC1CCCO1 (stereo not given)	31*	0	-3	-2	4	19
COc1ccc(NC(=O)c2ccc3c(c2)N(Cc2cccc(Cl)c2)C(=O)c2ccccc2S3(=O)=O)cc1Cl	-2	4	x	0	x	-8
COc1ccccc1CNC(=O)C1CCCC1	-3	0	22	0	2	-4
O=C(COc1cc2oc(=O)c3c(c2cc1Cl)CCC3)NCc1ccncc1	36*	0	5	0	3	2
O=C(CNC(=O)C1CCCCC1)OCC(=O)c1ccc2c(c1)CCC2	x	-1	x	x	x	x
CC(C)(C)n1nnnc1C(c1cccs1)N(Cc1ccc(Cl)cc1)CC1CCCO1 (stereo not given)	-2	66*	-8	0	-2	-18
COc1ccc(CN2CC[C@H]3C=CC[C@@H](C(=O)Nc4ccc(Cl)cc4Cl)[C@H]3C2=O)cc1OC	x	-1	x	x	x	x
O=C(NCc1ccc2c(c1)OCO2)c1ccc2snnc2c1	-4	-1	-10	0	u	-4
Cc1ccc(SC2=NS(=O)(=O)c3ccccc32)c(C)c1	x	0	x	x	x	x
Cc1cnn(-c2cc(N/N=C/c3ccccc3)ncn2)c1	5	1	-4	0	-3	26
COC(=O)c1ccc(NC(=S)NCCc2ccc(OC)cc2)cc1	1	1	6	1	u	-5
COc1ccc2c(c1)c1nnc(SC(C)C)nc1n2C	x	-1	x	x	x	x
COc1ccccc1NC(=O)C1CCCN(S(=O)(=O)c2ccc3[nH]c(=O)ccc3c2)C1 (stereo not given)	-2	0	-27	0	28	-1
Clc1nc(NCc2cccs2)c2[nH]cnc2n1	x	-1	x	x	x	x
COc1ccc(Cl)cc1NC(=S)N1CC(C)OC(C)C1 (stereo not given)	33*	1	12	0	-3	24
CC(C)C(OC(=O)CNC(=O)c1ccccc1)C(=O)Nc1cc(C(F)(F)F)ccc1Cl (stereo not given)	-6	x	x	1	x	x
COc1ccc(N(CC(=O)Nc2cccc(OC)c2)S(=O)(=O)c2c(C)nn(C)c2C)cc1	6	1	24	0	0	0
COc1ccc(C2=C/C(=C/c3cccnc3)C(=O)O2)cc1OC	2	u	18	45*	u	1
S=C(NCc1ccco1)N1CCOCC1	0	0	-5	0	0	3
CCc1cc2cccc(C)c2nc1SCC(=O)Nc1cc(C)on1	40*	4	10	0	12	9
O=C(O)c1ccc(Nc2nc3ccccc3nc2NS(=O)(=O)c2ccc(F)cc2)cc1	-6	-1	1	0	2	-19
CCOc1ccccc1NC(=O)c1cc2ccc3cccnc3c2[nH]1	32*	5	x	-1	x	60
SMILES	TRHR PAM	TRPML1 ag	TRPV1 PAM	TRHR ag	TRPV1 ag	TRPML1 blocker
COc1ccc(/C=N\NC(=O)c2ccc(-c3ccccc3)cc2)c(OC)c1OC	30*	2	-1	-1	27	0
Cc1ccc([N+](=O)[O-])cc1-c1ccc(/C=C(\C#N)c2[nH]nc(N)c2C#N)o1	-5	1	-8	0	0	10
COc1cc2[nH]c(C(=O)Nc3ccc(F)cc3)cc2c(OC)c1OC	-6	x	-6	0	86*	x
Cc1nnc(NC(=O)C2CCN(C(=O)c3ccsc3)CC2)s1	x	-1	x	x	x	x
Cc1cc2nc(/C(C#N)=C\c3ccc(-c4ccccc4C(=O)O)o3)[nH]c2cc1C	1	16	-11	39*	27	6
CCOc1ccc(NC(=O)CCC(=O)NNS(=O)(=O)c2ccccc2[N+](=O)[O-])cc1	4	0	4	102*	u	-20
CCN1C(=O)c2cccc3c(S(=O)(=O)NCc4ccccc4)ccc1c23	-4	1	-6	-1	2	-16
CCOC(=O)c1ccc(-n2c(CN3CCN(CCO)CC3)nc3ccc([N+](=O)[O-])cc3c2=O)cc1	37*	-1	5	0	0	4
CCOc1ccc(C2=C/C(=C/c3cccnc3)C(=O)O2)cc1	-1	10	x	17	x	-4
CCCOC(=O)c1c(NC(=O)c2nc3ncccn3n2)sc(C(=O)OCC)c1C	-3	-1	x	-1	x	1
C1=Cc2ccccc2/C1=C\c1cc[cH-]c1.[Fe+2].c1cc[cH-]c1	x	-1	x	x	x	x
Cc1ccc(NC(=O)c2cnn3c2NC(=C2CC2)C=C3C(F)F)cc1C	x	-1	x	x	x	x
COc1ccc(Nc2cc(C(=O)NCCCN(C)Cc3ccccc3)c3ccccc3n2)cc1OC	-6	0	x	1	x	2
Cc1ccc(CN2C(=O)C(CC(C)C)Nc3ncnc(N4CCN(c5ccccn5)CC4)c32)cc1 (stereo not given)	-10	0	-16	2	81*	-2
Cc1ccc(Cl)cc1N1CCN(C(=O)c2cc3ccc4cccnc4c3[nH]2)CC1	30*	2	x	-1	x	-4
O=C(c1ccc(-n2c(SCc3cccc(F)c3)nc3ccccc3c2=O)cc1)N1CCOCC1	0	0	-9	0	87*	-2
CN(C)c1ccc(/C=C/c2nc3ccccc3c(=O)n2-c2ccc(C(=O)O)cc2)cc1	30*	64*	-14	121*	u	19
CCSc1cc(N2CCCC2)nc(-c2cccc(C)c2)n1	31*	1	-23	-1	10	-4
O=Cc1ccc(I)cc1	x	0	x	x	x	x
Cc1c(C(=O)Nc2cccnc2)oc2ccc(Br)cc12	8	1	9	0	91*	-6
Cc1ccc(-c2nnc(-n3nc(C)cc3C)c3ccccc23)cc1	30*	0	-2	-2	19	21
CC(C)c1cc(=O)oc2c3c4c(cc12)CCCN4CCC3	1	10	-17	6	24	-12
Nc1cc(N)cc(N)c1	x	0	x	x	x	x
COC(=O)C1CCN(C(=O)COC(=O)Cc2c[nH]c3ccccc23)CC1	37*	0	18	1	3	-8
COc1cc(C=C2Cc3ccccc3C2=O)cc(OC)c1OC	x	-1	x	x	x	x
Cc1ccc(C(c2nnnn2C(C)(C)C)N(Cc2ccco2)Cc2cccs2)cc1 (stereo not given)	-3	60*	14	1	24	-9
Cc1ccc(N2CCN(C(=O)c3cnn(-c4ccc(F)cc4F)c3C3CCN(C(=O)OC(C)(C)C)CC3)CC2)c(C)c1	13	58*	x	2	x	-10
Cc1cnn(-c2cc(N/N=C/c3cccc(F)c3)ncn2)c1	36*	1	8	-3	-3	22
CN(C)c1ccc(-c2cc[nH]c(=O)c2N)cc1	4	x	x	1	x	x
CCOC(=O)c1ccc2c(c1)N(C)C(=O)c1ccccc1S2	-1	x	2	-1	4	x
